Out of some 39,000 compounds screened, about 1,500 (3.8%) were called active. This is one part of a sample in which actives are shown more often than they occur.
Test system: HSkMC (human skeletal muscle cells)
Assay: cytotoxicity call (relative viability < 0.9)
Conditions: 10 µM

C=C1CCC=C(C)CCC2C1CC2(C)C.O (single isomer, unassigned; (-)) [(-)E-CARYOPHYLLENE hydrate ] was tested. Which cytotoxicity call did it give?
Its cytotoxicity call is “inactive”.

C[C@H]1CCCCO[C@H](CN(C)C(=O)Nc2ccc(C(F)(F)F)cc2)[C@@H](C)CN([C@@H](C)CO)C(=O)c2cc(NS(C)(=O)=O)ccc2O1 was tested. Which cytotoxicity call did it give?
The cytotoxicity call was “inactive”.

Which cytotoxicity call does the source give for C[C@@H]1CCCCO[C@H](CN(C)C(=O)Nc2ccc(F)cc2)[C@@H](C)CN([C@@H](C)CO)C(=O)c2cc(NC(=O)Nc3ccccc3)ccc2O1 here?
Its cytotoxicity call is “inactive”.

COCCC(=O)NS(=O)(=O)c1ccccc1 was tested. Which cytotoxicity call did it give?
Its cytotoxicity call is “inactive”.

For C[C@H]1CN([C@@H](C)CO)C(=O)c2cc(Br)cnc2O[C@H]1CN(C)Cc1ccccc1C(=O)O, which cytotoxicity call is on record?
The cytotoxicity call was “inactive”.

Which cytotoxicity call does the source give for C[C@@H]1CN([C@H](C)CO)C(=O)Cc2cc(NS(=O)(=O)c3ccccc3)ccc2O[C@@H]1CN(C)Cc1ccc(Oc2ccccc2)cc1 here?
The cytotoxicity call was “active”.

For CC(C)(C(=O)O)c1ccc([C@@H](O)CCCN2CCC(C(O)(c3ccccc3)c3ccccc3)CC2)cc1, which cytotoxicity call is on record?
Its cytotoxicity call is “inactive”.

How did the cytotoxicity call turn out when C[C@H]1CCCCO[C@H](CN(C)C(=O)Nc2cccc3ccccc23)[C@@H](C)CN([C@@H](C)CO)C(=O)c2cc(NS(=O)(=O)c3cccs3)ccc2O1 was run?
The cytotoxicity call was “inactive”.

C[C@H](CO)N1C[C@H](C)[C@@H](CN(C)C(=O)Nc2ccc3c(c2)OCO3)Oc2c(NC(=O)Nc3ccc(C(F)(F)F)cc3)cccc2C1=O was tested. Which cytotoxicity call did it give?
Its cytotoxicity call is “active”.

For Cc1noc(C)c1S(=O)(=O)Nc1ccc2c(c1)C(=O)N([C@@H](C)CO)C[C@H](C)[C@H](CN(C)S(=O)(=O)c1cn(C)cn1)O2, which cytotoxicity call is on record?
The cytotoxicity call was “inactive”.

For C[C@@H]1CN([C@H](C)CO)C(=O)Cc2cc(NS(=O)(=O)c3cn(C)cn3)ccc2O[C@@H]1CN(C)S(=O)(=O)c1ccc(F)cc1, which cytotoxicity call is on record?
The cytotoxicity call was “inactive”.

Which cytotoxicity call does the source give for COc1ccc(S(=O)(=O)N(C)C[C@@H]2Oc3c(NC(=O)Nc4cccc5ccccc45)cccc3C(=O)N([C@@H](C)CO)C[C@H]2C)c(OC)c1 here?
The cytotoxicity call was “active”.

Which cytotoxicity call does the source give for CC(C)(C)[S@@](=O)N1Cc2cc(C(=O)NCc3ccccc3F)nc(-c3cccc(-c4cccnc4)c3)c2[C@H]1CCO here?
The cytotoxicity call was “inactive”.

Which cytotoxicity call does the source give for C[C@H](CO)N1C[C@H](C)[C@H](CN(C)Cc2ccc(C(F)(F)F)cc2)OCCCC[C@H](C)Oc2ccc(NC(=O)Nc3ccccc3)cc2C1=O here?
Its cytotoxicity call is “inactive”.

For NS(=O)(=O)c1ccc(N2CCCC2=O)cc1, which cytotoxicity call is on record?
The cytotoxicity call was “inactive”.

Cc1ccc(S(=O)(=O)Nc2ccc3c(c2)C(=O)N([C@@H](C)CO)C[C@@H](C)[C@@H](CN(C)C(=O)NC2CCCCC2)OCCCC[C@H](C)O3)cc1 was tested. Which cytotoxicity call did it give?
The cytotoxicity call was “inactive”.

Which cytotoxicity call does the source give for COc1ccc2c3c([nH]c2c1)[C@H](CO)N(C[C@]13CCN(CC1)C(=O)Nc1ccccc1)C(=O)Nc1ccc(cc1)F here?
Its cytotoxicity call is “inactive”.

C[C@H](CO)N1C[C@H](C)[C@@H](CN(C)C(=O)Nc2cccc3ccccc23)Oc2ccc(NC(=O)Nc3cccc4ccccc34)cc2CC1=O was tested. Which cytotoxicity call did it give?
Its cytotoxicity call is “active”.

O=S(=O)(N1CCOCC1)n1nnc2ccccc21 was tested. Which cytotoxicity call did it give?
Its cytotoxicity call is “inactive”.

O=C(C[C@H]1CC[C@@H]2[C@H](COC[C@H](O)CN2S(=O)(=O)c2ccc(Cl)cc2)O1)NCCN1CCCC1 was tested. Which cytotoxicity call did it give?
Its cytotoxicity call is “inactive”.

How did the cytotoxicity call turn out when C=C1C(=O)OC2C1CCC(C)=CCCC1(C)OC21 (centres undefined) was run?
The cytotoxicity call was “active”.

Which cytotoxicity call does the source give for CC(C)(C)c1ccc(C(=O)Nc2cccc(C(F)(F)F)c2)cc1 here?
Its cytotoxicity call is “inactive”.

Which cytotoxicity call does the source give for Clc1cccn2nnnc12 here?
Its cytotoxicity call is “inactive”.

For COc1ccc(S(=O)(=O)N(C)C[C@@H]2Oc3c(NS(=O)(=O)c4ccc(C)cc4)cccc3C(=O)N([C@@H](C)CO)C[C@H]2C)cc1, which cytotoxicity call is on record?
The cytotoxicity call was “inactive”.

With C[C@@H]1CN([C@H](C)CO)C(=O)c2cc(NC(=O)Nc3ccc(C(F)(F)F)cc3)ccc2O[C@@H]1CN(C)S(=O)(=O)c1ccc(F)cc1 as the molecule, how does the cytotoxicity call read?
The cytotoxicity call was “active”.

Which cytotoxicity call does the source give for COCCCNc1ncnc(N)c1[N+](=O)[O-] here?
The cytotoxicity call was “inactive”.

COc1ccc(NC(=O)Nc2cccc3c2O[C@H](CN(C)Cc2ccc(Oc4ccccc4)cc2)[C@@H](C)CN([C@@H](C)CO)C3=O)cc1 was tested. Which cytotoxicity call did it give?
The cytotoxicity call was “active”.

How did the cytotoxicity call turn out when COC1=C2C[C@@H](C)C[C@H](OC)[C@H](O)[C@@H](C)/C=C(\C)[C@H](OC(N)=O)[C@@H](OC)/C=C\C=C(/C)C(=O)NC(=CC1=O)C2=O was run?
The cytotoxicity call was “inactive”.

COCCCNC(=O)[C@@]1(Sc2ccc(C)cc2)CC(=O)N(Cc2ccccc2Cl)[C@@H]1c1ccc(CO)cc1 was tested. Which cytotoxicity call did it give?
The cytotoxicity call was “inactive”.

For O=C(C[C@H]1C=C[C@@H](NC(=O)c2ccncc2)[C@@H](CO)O1)NCc1ccncn1, which cytotoxicity call is on record?
Its cytotoxicity call is “inactive”.

With O=C(N[C@H]1C=C[C@H](CC(=O)N2CCOCC2)O[C@H]1CO)c1ccc2c(c1)OCO2 as the molecule, how does the cytotoxicity call read?
Its cytotoxicity call is “inactive”.

How did the cytotoxicity call turn out when COc1ccc(NC(=O)Nc2ccc3c(c2)C(=O)N([C@@H](C)CO)C[C@H](C)[C@@H](CN(C)S(=O)(=O)c2c(C)noc2C)OCCCC[C@@H](C)O3)cc1 was run?
Its cytotoxicity call is “inactive”.

With CO[C@H](C(=O)N(C)C[C@@H]1OCc2ccccc2-c2c(n(C)c3ccccc23)C(=O)N([C@@H](C)CO)C[C@@H]1C)c1ccccc1 as the molecule, how does the cytotoxicity call read?
Its cytotoxicity call is “inactive”.

C[C@H]1CCCCO[C@@H](CN(C)C(=O)Cc2ccccc2)[C@@H](C)CN([C@@H](C)CO)C(=O)c2cc(NS(=O)(=O)c3cccs3)ccc2O1 was tested. Which cytotoxicity call did it give?
The cytotoxicity call was “inactive”.

Which cytotoxicity call does the source give for COc1ccc(CN(C)C[C@H]2OCCCC[C@H](C)Oc3ccc(NS(=O)(=O)c4cccs4)cc3C(=O)N([C@@H](C)CO)C[C@@H]2C)cc1 here?
Its cytotoxicity call is “inactive”.

For CO[C@H]1O[C@@H](COC(C)=O)[C@@H](OC(C)=O)C(C#N)(C#N)[C@@H]1OC(C)=O, which cytotoxicity call is on record?
Its cytotoxicity call is “inactive”.

Which cytotoxicity call does the source give for Cc1noc(C)c1NC(=O)N(C)C[C@@H]1OCCCC[C@@H](C)Oc2ccc(NC(=O)NC3CCCCC3)cc2C(=O)N([C@@H](C)CO)C[C@H]1C here?
The cytotoxicity call was “inactive”.

C[C@@H]1CN([C@@H](C)CO)C(=O)c2cc(NC(=O)CCN3CCOCC3)ccc2O[C@@H]1CN(C)C(=O)Nc1ccc2c(c1)OCO2 was tested. Which cytotoxicity call did it give?
The cytotoxicity call was “inactive”.

Which cytotoxicity call does the source give for C[C@@H]1O[C@@H](O[C@H]2[C@H](O[C@H]3[C@H](O)[C@@H](O[C@@H]4O[C@H](CO)[C@@H](O)[C@H](O)[C@H]4O)[C@H](O[C@H]4CC[C@]5(C)[C@H]6CC[C@]78OC[C@@]9(CCC(C)(C)C[C@@H]97)[C@H](O)C[C@@]8(C)[C@]6(C)CC[C@H]5C4(C)C)O[C@@H]3C(=O)O)O[C@H](CO)[C@H](O)[C@@H]2O)[C@H](O)[C@H](O)[C@H]1O here?
Its cytotoxicity call is “active”.

With C[C@H]1CN([C@@H](C)CO)C(=O)Cc2cc(NS(=O)(=O)c3ccc(Cl)cc3)ccc2O[C@@H]1CN(C)Cc1ccc(Oc2ccccc2)cc1 as the molecule, how does the cytotoxicity call read?
The cytotoxicity call was “active”.

How did the cytotoxicity call turn out when COc1ccc(-c2oc3c(CC=C(C)C)c(O[C@@H]4O[C@H](CO)[C@@H](O)[C@H](O)[C@H]4O)cc(O)c3c(=O)c2O[C@@H]2O[C@@H](C)[C@H](O)[C@@H](O)[C@H]2O)cc1 was run?
The cytotoxicity call was “active”.

For COc1ccc(S(=O)(=O)Nc2ccc3c(c2)CC(=O)N([C@H](C)CO)C[C@@H](C)[C@H](CN(C)Cc2ccc(Cl)c(Cl)c2)O3)cc1, which cytotoxicity call is on record?
Its cytotoxicity call is “inactive”.

How did the cytotoxicity call turn out when CCCCCCCCCCCCCCCC(=O)OCC(NC(=O)C(Cl)Cl)C(O)c1ccc([N+](=O)[O-])cc1 (centres undefined) was run?
The cytotoxicity call was “inactive”.

C[C@H](CO)N1C[C@H](C)[C@H](CN(C)C(=O)Nc2cccc3ccccc23)Oc2ccc(NC(=O)Nc3ccc4c(c3)OCO4)cc2CC1=O was tested. Which cytotoxicity call did it give?
The cytotoxicity call was “inactive”.

Reference: the antibiotic and cytotoxicity screens of Wong et al. (2023)
